From PubChem BioAssay
KKLEB cytotox: counter-screen for CF NF-kB inhibitors: cytotoxicity; actives 0.36% (n = 360,000); KKLEB CF airway cells viability, ATPlite luminescence, overnight; stronger effect = lower value; cells stimulated with P. aeruginosa culture filtrate; AID 602141; activity change (cytotoxicity), % at 5 µM;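 active = corrected activity change at or below -50% at 5 µM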
Peg3 prom inh: inhibitors of Peg3 promoter; HeLa PEG-Prom luciferase reporter, luminescence, overnight; inhibition, % at 20 µM; actives 1.7% (n = 360,000); AID 588405;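 active = inhibition of at least 50% at 20 µM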
Shn3 inh set2: Schnurri-3 reporter inhibition in Clone20 osteoblasts; inhibition, % at 12.5 µM; Clone20 osteoblast Shn3 3'UTR firefly luciferase, 24 h; actives 0.52% (n = 360,000);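 active = mean inhibition of at least 75% with every replicate also reaching 75%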;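 also: 0% = median of neutral control wells and 100% = pilot-screen positive control compound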
HIF-2a inh: HIF-2a inhibition; inhibition, % at 18.8 µM; 786-0 RCC cells HIF-2a reporter, luciferase luminescence, overnight; AID 624352; actives 0.72% (n = 360,000);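 active = inhibition of the luminescence signal of 40% or more relative to plate controls, in a single-dose primary screen at 18.75 µM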
CF NFkB inh: inhibitors of cystic fibrosis induced NF-kB; KKLEB NF-kB-GFP reporter, PAF-induced, GFP fluorescence overnight; inhibition, % at 5 µM; actives 0.86% (n = 360,000);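 active = at least 50% inhibition at 5 µM, scaled per plate between neutral and stimulator controls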;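 also: PAF is a Pseudomonas aeruginosa culture filtrate used as stimulus; plate controls were PAF-stimulated DMSO wells for no effect and unstimulated DMSO wells for full effect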
MITF TRPM1 inh: MITF TRPM1 promoter inhibition in SK-MEL-5 cells; actives 0.83% (n = 330,000); SK-MEL-5 TRPM1 promoter luciferase, 24 h; inhibition, % at 12.5 µM;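 active = mean inhibition across replicates of 60% or more, whatever share of single replicates reaches that level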
An asterisk follows results filed as active; u = inconclusive; x = no result shown. An excerpt weighted towards active compounds, which were near 2.8% of everything screened.

SMILES | KKLEB cytotox | Peg3 prom inh | Shn3 inh set2 | HIF-2a inh | CF NFkB inh | MITF TRPM1 inh
CCOC(=O)c1cnc(-n2nc(C)cc2C)nc1NCc1ccc2c(c1)OCO2 | -10 | 17 | 94* | 9 | -10 | 11
COc1cc2c(cc1NC(=O)c1cc(-c3cccnc3)nc3ccc(C)cc13)oc1ccccc12 | -21 | 63* | -8 | -30 | 9 | -13
CC(C)c1ccc(OCc2ccc(C(=O)O)o2)cc1 | -7 | 51* | -8 | 49* | 13 | 25
O=C(OC1CCOC1=O)c1cc(S(=O)(=O)N2CCOCC2)c(Cl)cc1Cl (stereo not given) | -5 | 7 | -2 | 14 | -2 | -7
O=C(O)c1cc2c(s1)-c1ccccc1CC2 | 2 | -3 | -20 | 15 | -5 | -3
C=CCNS(=O)(=O)NC(=O)C1=C(N2CCCC2)COC1=O | 1 | 5 | -4 | 2 | -2 | -10
C#CCOC(=O)CN1C(=O)c2cccc3cccc(c23)C1=O | -1 | -15 | -16 | -93 | -37 | 4
O[C@@H](c1cc(C(F)(F)F)nc2c(C(F)(F)F)cccc12)[C@H]1CCCCN1 | -10 | 103* | 10 | 0 | 16 | 7
O=C1NC[C@@H](CCCCN2C[C@H](Cc3ccc(O)cc3)N(Cc3ccccc3)C(=O)C2=O)N(Cc2ccccc2)C1=O | x | x | x | 5 | x | x
COc1ccc(Cl)cc1NC(=O)CN1CCC(n2nnc3cc(C)ccc32)CC1 | -18 | 86* | 58 | 2 | 21 | 15
CCN(CC)c1ccc(C(=O)NC(=S)Nc2cc(S(=O)(=O)N3CCOCC3)ccc2-n2cncn2)cc1 | -71* | 8 | 15 | 18 | 31 | 20
O=c1ccc2c([nH]1)CCCCCCCCCC2 | 5 | 54* | 0 | 30 | -3 | 4
COc1cc2[nH]c3c(=O)n4c(nc3c2cc1OC)SCCC4 | -11 | -54 | -41 | -143 | -12 | -11
COc1ccc(CN2CCN(Cc3ccc(Br)cc3)CC2)c(OC)c1OC | 1 | 3 | 28 | 11 | -5 | 14
O=C(NC1CCCCC1)C(CCc1ccccc1)N1CCc2ccccc2C1 (stereo not given) | -20 | 5 | -16 | -1 | 8 | x
CCN(CC)CCNC(=O)c1ccc(NC(=O)c2cn(-c3ccccc3)nc2-c2cccs2)cc1 | -13 | 106* | -17 | -78 | -14 | 76*
CCOC(=O)C1=C(COC(=O)CCOc2ccc(C)cc2)NC(=O)NC1C (stereo not given) | -13 | 56* | 7 | -17 | 44 | -7
O=C(O)/C=C/c1ccc(OCc2cccc(F)c2)cc1 | 0 | -11 | 0 | 31 | 1 | 6
CCC1C(c2ccccc2)N(C)C(c2ccccc2)CC1(O)c1ccccc1 (stereo not given) | 3 | 35 | 10 | 33 | 26 | 6
Cc1ccc(C)c(-n2c(SCC(=O)NC(C(=O)O)C(C)C)nnc2-c2cccc(Cl)c2)c1 (stereo not given) | 2 | 6 | 6 | 18 | -5 | 0
Cc1ccc(S(=O)(=O)N2CCN(C(=O)C3CSC4(C)CCC(=O)N34)CC2)cc1C (stereo not given) | -2 | 3 | 6 | 1 | 2 | 3
Cc1ccc(C(NC(=O)C2CCCCC2)c2c(O)ccc3ccccc23)cc1 (stereo not given) | -22 | 54* | -45 | 3 | 50 | -2
O=C(CCNC(=O)c1ccco1)NC(Cc1c[nH]c2ccccc12)C(=O)O (stereo not given) | 8 | -7 | 7 | 19 | 9 | 8
O=C(/C=C/c1ccccc1)Nc1cc(NC(=O)/C=C/c2ccccc2)cc(C(=O)O)c1 | 16 | 14 | -3 | 19 | -6 | 18
Cc1ccc(NC(=O)Cc2ccc3c(c2)OCCO3)cc1S(=O)(=O)N1CCCCC1 | 0 | 10 | 30 | 13 | 21 | 10
SMILES | KKLEB cytotox | Peg3 prom inh | Shn3 inh set2 | HIF-2a inh | CF NFkB inh | MITF TRPM1 inh
Cc1ccsc1/C=N/Nc1ccc(C(=O)O)cc1 | 12 | 37 | 6 | 57* | -8 | u
COc1ccccc1NS(=O)(=O)c1cc(NC(=O)c2ccc(Cl)nc2)ccc1Cl | 15 | 50* | 87* | 20 | -14 | 64*
Cc1cc2ncn(/N=C/c3ccc([N+](=O)[O-])o3)c2cc1C | -28 | 47 | 31 | -63 | 4 | 85*
COc1ccccc1NCC(=O)N/N=C/c1c(O)ccc2ccccc12 | -17 | 56* | 54 | 9 | 9 | 26
CCCCCCCCCCC[N+](C)(C)CC/C=C1/c2ccccc2Sc2ccc(Cl)cc21 | -29 | 108* | 92* | -24 | 32 | -1
Cc1c(Cl)cccc1N(CC(=O)NC1CCCCC1)S(C)(=O)=O | -22 | -3 | 1 | 6 | 1 | 2
COc1ccc(Br)cc1C1NC(=O)NC(C)=C1C(=O)N(C)C (stereo not given) | -53* | 0 | -8 | 10 | 1 | -2
CCCCN1CC(=O)N2[C@H](c3ccc(OC)cc3)[C@@H]3C(=O)N(CC)C(=O)[C@@H]3[C@]2(C)C1=O | 13 | -7 | -4 | 7 | 6 | 4
CC1=C/C(=N\NC(=S)Nc2cccnc2)CC(C)(C)C1 | -1 | -3 | 60 | 0 | -38 | 62*
CCOC(=O)N1CCN(S(=O)(=O)c2ccc(C(=O)Nc3sc4c(c3C(N)=O)CCN(CC)C4)cc2)CC1 | -7 | 76* | 21 | -8 | 22 | 21
CCCCCc1cc(=O)oc2c(C(CCN(CC)CC)c3ccc(N(C)C)cc3)c(OC)cc(OC)c12 (stereo not given) | -36 | 100* | 13 | 4 | 26 | 89*
C[C@@H]1Cc2c(O)c(O)cc(O)c2C(=O)O1 | 10 | 0 | 4 | 10 | 0 | -3
COc1ccc(Cc2[nH]n3c(=O)cc(C(C)C)nc3c2-c2ccccc2)cc1 | -6 | 52* | 60 | 22 | 9 | 23
COc1cccc(C(=O)COC(=O)c2n[nH]c(=O)c3ccccc23)c1 | 8 | 5 | 10 | 15 | -6 | -5
COc1cc(OC)c(OC)cc1/C=C1\CCC/C(=C\c2cc(OC)c(OC)cc2OC)C1=O | -8 | 72* | 40 | 17 | 7 | 29
O=C(CN1C(=O)NC2(CCCc3ccccc32)C1=O)NCC(F)(F)F (stereo not given) | 10 | 1 | -16 | 10 | -13 | 9
CN(C)c1ccc(/C=N/NC(=O)COc2ccccc2)cc1 | -4 | -104 | 9 | -104 | -6 | -20
CC(=O)c1ccc(OCC(=O)N(C2CCCCC2)C2CCS(=O)(=O)C2)cc1 (stereo not given) | 20 | -6 | -13 | 21 | -5 | -2
OC(c1ccccc1)(c1nc(-c2ccccc2)cs1)C(F)(F)F (stereo not given) | 10 | 7 | 0 | 14 | -5 | x
Cc1ccc(S(=O)(=O)N(CCCO)CC(O)CON=C2c3ccccc3-c3ccccc32)cc1 (stereo not given) | -9 | 52* | 26 | -15 | 17 | -12
COc1ccc(/C=C2/SC(=S)N(CCCC(=O)Nc3ccc(O)cc3)C2=O)cc1OC | -13 | 26 | -3 | 42* | 9 | 5
COc1cccc(/C=C2\SC(=S)N(CCCC(=O)Nc3cc(C)on3)C2=O)c1 | -3 | 27 | 20 | 34 | 7 | -9
Cc1nc2c(C)c(C)c(C)c(C)c2nc1C | -16 | 6 | 12 | 21 | 7 | x
